The results in this text go back to the supplement of paper PMC8253809.

Each structure is given as a SMILES string.

The assay has as its system DIPGX29 (H3.3 K27M diffuse intrinsic pontine glioma line). As to the kind of experiment: growth inhibition (% activity, log2 RLU normalised to DMSO / staurosporine); higher = more growth inhibition. Particulars: 33 µM. In a few lines: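 Cells (pHGG lines and H9-derived neural stem cells) were plated on Geltrex-coated 384-well plates and exposed to approved drugs at a single final concentration of about 33 μM, in triplicate, for 7 days at 37 °C, 5% CO2. Log2-transformed CellTiter-Glo luminescence was normalised per plate to % activity between solvent and positive control wells, and the growth-inhibition value is the median over replicates.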
For `Cc1onc(-c2ccccc2)c1-c1ccc(S(N)(=O)=O)cc1`, the growth inhibition came to 0.8%.
Regarding `C#C[C@]1(O)CC[C@H]2[C@@H]3CCC4=CC(=O)CC[C@@H]4[C@H]3CC[C@@]21C`, the growth inhibition was -0.22%.
To `N=C(N)c1ccc(N=NNc2ccc(C(=N)N)cc2)cc1` belongs -2.11%; to `O[C@@H]1CO[C@H]2[C@@H]1OC[C@@H]2O`, -2.46%.
To `CC[C@H]1OC(=O)[C@H](C)[C@@H](O[C@H]2C[C@@](C)(OC)[C@@H](O)[C@H](C)O2)[C@H](C)[C@@H](O[C@@H]2O[C@H](C)C[C@H](N(C)C)[C@H]2O)[C@](C)(O)C[C@@H](C)[C@@H]2N[C@@H](COCCOC)O[C@H]([C@H]2C)[C@]1(C)O` belongs -1.13%.
To `CC(C)NCC(O)COc1cccc2ccccc12` (stereo unspecified) belongs -0.19%; to `N#CC1(c2ccc(NC(=O)c3cccnc3NCc3ccncc3)cc2)CCCC1`, 1.93%.
As to `Clc1ccc2c(c1)C(N1CCNCC1)=Nc1ccccc1O2`, the growth inhibition worked out at 0.461%.
On to `C=C1CCC(O)CC1=CC=C1CCCC2(C)C1CCC2C(C)CCCC(C)(C)O` (stereo unspecified), for which the growth inhibition is -0.0142%.
To `CC(=O)Oc1cc(C(F)(F)F)ccc1C(=O)O` belongs -1.87%; to `O=c1ccc2ccccc2o1`, 0.12%; to `Cc1c(O)c(=O)ccn1C`, -0.259%.
To `CN(C)CCC=C1c2ccccc2CCc2ccccc21` belongs 0.114%.
To `CC(C)(C(=O)O)c1ccc(C(O)CCCN2CCC(C(O)(c3ccccc3)c3ccccc3)CC2)cc1` (stereo unspecified) belongs -0.186%; to `C[C@@H](O)[C@H]1C(=O)N2C(C(=O)OCOC(=O)C(C)(C)C)=C(SC3CN(C4=NCCS4)C3)[C@H](C)[C@H]12`, -0.211%; to `Cc1c(Nc2ncccc2C(=O)O)cccc1C(F)(F)F`, 0.454%.
On to `CCCCCCCN(CC)CCCC(O)c1ccc(NS(C)(=O)=O)cc1` (stereo unspecified), for which the growth inhibition was -0.358%.
To `COc1ccccc1N1CCN(CCCNc2cc(=O)n(C)c(=O)n2C)CC1` belongs -0.448%.
On to `Cc1ncc([N+](=O)[O-])n1CC(C)O` (stereo unspecified), for which the growth inhibition was -2.47%.
In the case of `CC[C@H]1OC(=O)[C@H](C)[C@@H](O[C@H]2C[C@@](C)(OC)[C@@H](O)[C@H](C)O2)[C@H](C)[C@@H](O[C@@H]2O[C@H](C)C[C@H](N(C)C)[C@H]2O)[C@](C)(O)C[C@@H](C)/C(=N\OCOCCOC)[C@H](C)[C@@H](O)[C@]1(C)O`, the growth inhibition was -1.55%.
In the case of `N=S(=O)(O)Cc1noc2ccccc12`, the growth inhibition is -1.43%.
